Screens: PubChem, National Center for Advancing Translational Sciences (NCATS)
GALK inhibitor: inhibitors of human galactokinase (GALK); Potency, µM (highest dose often 57.5 µM), for the others: at the highest dose activity, negative = inhibition, actives largely listed as inhibitors; 44,000 tested, under 10 active; P51570; recombinant GALK, Kinase-Glo ATP luminescence, 1 h; AID 1347072;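 note: plate controls were full GALK reaction for no effect and reaction lacking GALK for full effect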
Target sequence (P51570 whole entry, looked up): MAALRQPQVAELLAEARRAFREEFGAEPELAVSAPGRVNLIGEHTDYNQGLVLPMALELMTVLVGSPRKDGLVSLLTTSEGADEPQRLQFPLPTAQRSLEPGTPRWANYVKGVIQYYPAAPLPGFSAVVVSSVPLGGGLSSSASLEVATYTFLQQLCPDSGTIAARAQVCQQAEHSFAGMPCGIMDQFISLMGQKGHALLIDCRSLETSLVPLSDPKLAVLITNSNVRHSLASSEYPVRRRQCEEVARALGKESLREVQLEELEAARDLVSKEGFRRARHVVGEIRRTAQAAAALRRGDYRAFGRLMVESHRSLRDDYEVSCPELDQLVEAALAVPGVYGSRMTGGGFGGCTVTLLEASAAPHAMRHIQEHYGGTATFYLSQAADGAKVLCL
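5 nM GALK; 35 uM ATP; 100 uM D-galactose; 20 mM HEPES pH 8.0, 5 mM MgCl2, 60 mM NaCl, 1 mM DTT, 0.01% BSA; 1 h RT; Kinase-Glo Plus luminescence.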
PTAP-TSG101 blk: blocks PTAP binding to human TSG101, validation | 44,000 tested, under 10 active | Fluorescence polarization, FITC-PTAP peptide/Tsg101, 20 min | Potency, µM (series often up to 115 µM), hits mostly inhibitors | Q99816 | AID 1347069; note: potency is the fitted concentration of half-maximal effect; 0% is about no effect
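Fluorescence polarization: Tsg101 binding domain (10 uM final) in 10 mM HEPES pH 7.5, 0.15 M NaCl, 0.01% Tween 20, 3 mM EDTA, 0.1 mM TCEP; compounds pinned; FITC-PTAP peptide 50 nM final; 20 min, r.t.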
FH mod: Identification of activators of human fumarate hydratase by quantitative high-throughput screening; AID 1347055, 2019; FH coupled MDH/diaphorase resazurin fluorescence, 15 min; actives 0.22% (n = 54,000); Fumarate hydratase, mitochondrial (Homo sapiens), P07954; Potency, µM (doses to about 79.9 µM), inactives show at the highest dose activity change, negative = inhibition, usual class: inhibitors; note: potency is the fitted concentration of half-maximal effect; % is set by controls: 0 for no effect and ±100 for the full control effect; the screen sought activators but most active calls are inhibition curves; nearly all actives have a fitted effect of over 45% in size
B2AR arrestin ag: ADRB2 beta-arrestin recruitment. P07550. HTLA Tango cells, beta-arrestin recruitment, luciferase luminescence, 18 h. Potency, µM (top dose mostly 46.1 µM), hits mostly activators. 44,000 tested, under 10 active. AID 1347077;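 note: potency is the fitted concentration of half-maximal effect; 0% = DMSO and full agonism = EC100 isoproterenol or metaproterenol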
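Ligand-induced beta-arrestin recruitment to recombinant beta2-AR is measured via a tTA-driven luciferase reporter in Tango cells after 18 hr compound exposure at 37 degrees C. Concentrations span up to 46 microM.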
Numbers without * were called inactive; i = inactive; ? = inconclusive; / = not tested or not shown; [ ] = remark or other dose. Rows were chosen to be rich in hits. Some 0.24% of all compounds tested hit in one or more screens of this group. Calls come from the whole dose curve; as a rule, active = well fitted curve in the direction sought with a large enough effect; inconclusive = small, poorly fitted or top-dose-only effect, or another doubt; inactive = no such curve, though single readings can be large; an effect the other way counts as inactive or inconclusive.

SMILES	GALK inhibitor	PTAP-TSG101 blk	FH mod	B2AR arrestin ag
O=C(Cc1ccccc1)Nc1sc2c(c1C(=O)Nc1ccccc1Cl)CCCCC2	-3.6%	i	-0.8%	i
Cc1ccc2nc(CSc3nnc(NC(=O)CC(C)C)s3)cc(=O)n2c1	0.6%	i	-10.2%	i
O=Nc1ccc2oc(=O)ccc2c1	/	/	1µM*	/
CC(=O)N1CCOc2cc(S(=O)(=O)NCc3ccc(F)cc3)c(C)cc21	1.3%	i	-4.7%	i
COc1ccc(C)cc1NC(=O)c1noc2c1CSc1ccccc1-2	2.6%	i	8.2%	i
N#C/C(=C\c1ccc(-c2ccc(Cl)c(C(=O)O)c2)o1)c1nc2ccccc2[nH]1	0.2%	i	39.8µM*	i
N#C/C(=C\c1ccc(-c2ccc(C(=O)O)cc2)o1)c1nc2ccccc2[nH]1	-1.9%	i	28.2µM*	i
Cc1ccc(C)c(N2CCN(c3ncnc4onc(C)c34)CC2)c1	4.1%	i	-10.1%	i
COc1ccc(CNS(=O)(=O)c2cc3c(cc2Cl)N(C(C)=O)CCO3)cc1	0.0%	35.5µM*	-0.3%	i
O=C(Nc1ccc2nn(-c3ccc(Cl)cc3)nc2c1)c1cc2ccccc2o1	-2.7%	i	-1.3%	i
CN(Cc1ccc(C(=O)O)cc1)c1ccc(OCc2c(-c3c(Cl)cccc3Cl)noc2C2CC2)nc1C(F)(F)F	/	/	15.8µM*	/
COc1ccccc1N1CCN(c2cc(C)nc3c(-c4ccc(Cl)cc4)c(C)nn23)CC1	2.1%	i	5.6%	i
O=S(=O)(Nc1ccc(O)c(Sc2nc3ccccc3s2)c1)c1cc(Cl)ccc1Cl	0.0%	i	15.8µM*	i
Cc1ccc(Sc2c(C(=O)NCc3cccc(F)c3)[nH]c3ccccc23)cc1	-8.8%	i	-13.6%	i
COc1ccc(NC(=O)CSc2nccn2Cc2ccco2)cc1OC	-0.1%	i	-0.3%	i
Cc1cc(S(=O)(=O)Nc2ccc(O)c(Sc3nc4ccccc4s3)c2)ccc1Cl	0.4%	i	?	i
Cc1ccc(C)c(-c2nnc(NC(=O)c3ccc4c(c3)OCCO4)o2)c1	3.2%	i	19.7%	i
COCCn1c2c([n+](Cc3cnccn3)c1C)C(=O)c1ccccc1C2=O	/	/	21.7µM*	/
O=C1c2ccccc2-c2nc3nnnn3nc21 (tested in a mixture with another compound)	/	/	0.891µM*	/
O=C(NCCc1ccccc1)C1COc2ccccc2C1 (configuration not stated)	0.5%	i	-14.4%	i
COc1ccc(-n2c(SCC(=O)NCc3ccccc3)nc3ccsc3c2=O)cc1	-0.1%	i	0.1%	i
COc1c2occc2cc2ccc(=O)oc12	/	/	5.8%[53.3 µM]	/
CC(O)CCC1C(CO[C@@H]2O[C@H](CO)[C@@H](O)[C@H](O)[C@H]2O)CC(O)CC1(C)C (some centres not stated)	/	/	2.0%[53.3 µM]	/
Cc1ccc(-c2cc3c(n2-c2ccccc2F)CC(C)(C)CC3=O)cc1	-1.7%	i	-2.9%	i
O=C(NCc1cccc(Cl)c1)c1c2c(nc3ccccc13)C(=O)N(C1CCCCC1)C2	-1.5%	i	?	i
N[C@@H](CCC(=O)N[C@H](CSN=O)C(=O)NCC(=O)O)C(=O)O	/	/	-0.8%[53.3 µM]	/
COCCc1ccccn1	/	/	2.1%[53.3 µM]	/
Cc1ccc2c(c1)N(CC(=O)NCCc1ccccc1)C(=O)CO2	1.4%	i	4.9%	i
[N-]=[N+]=Nc1ccc(C(=O)CSC[C@H](NC(=O)CC[C@H](N)C(=O)O)C(=O)NCC(=O)O)cc1	/	/	31.6µM*	/
